The values that follow come from PubChem BioAssay (NCATS).

Structures are written as SMILES. Several values for one entry are separate records, joined by “and”; a condition that tells them apart may be missing. Equal values may be shown once. Results filed as inconclusive are left out. Activity calls are given as the source filed them. Calls come from the whole dose curve; as a rule, active = well fitted inhibition curve with a large enough effect; inconclusive = small, poorly fitted or top-dose-only effect; inactive = no such curve, though single readings can be large or run the other way.

Muscarinic acetylcholine receptor M1 (Rattus norvegicus), sequence (P08482 whole entry, looked up): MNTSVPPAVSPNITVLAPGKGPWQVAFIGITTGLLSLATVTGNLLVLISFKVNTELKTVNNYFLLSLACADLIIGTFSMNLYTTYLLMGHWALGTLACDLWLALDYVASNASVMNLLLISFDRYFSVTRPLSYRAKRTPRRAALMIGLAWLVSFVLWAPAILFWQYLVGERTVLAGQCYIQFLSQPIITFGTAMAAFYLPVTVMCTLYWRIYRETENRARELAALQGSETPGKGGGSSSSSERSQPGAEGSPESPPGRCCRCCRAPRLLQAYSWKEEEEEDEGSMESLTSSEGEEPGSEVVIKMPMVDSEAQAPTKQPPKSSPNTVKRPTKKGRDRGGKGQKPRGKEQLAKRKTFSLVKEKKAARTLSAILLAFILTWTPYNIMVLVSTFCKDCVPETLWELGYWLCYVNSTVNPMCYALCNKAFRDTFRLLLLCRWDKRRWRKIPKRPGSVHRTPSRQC

This test deals with Muscarinic acetylcholine receptor M1 (Rattus norvegicus) (UniProt P08482). Put plainly: qHTS Assay for Antagonists of Acetylcholine Muscarinic M1 Receptor: Kinetic Measurement of Intracellular Calcium Response (AID 943). Note: nearly all actives have a fitted effect of over 75% in size. The settings on record: M1-expressing cells, kinetic intracellular calcium fluorescence; series mostly up to 35.3 µM; activity change, negative = inhibition: at the top concentration. An excerpt:
NIH Molecular Libraries Screening Centers Network [MLSCN]
NIH Chemical Genomics Center [NCGC]
Acetylcholine muscarinic M1 receptor is a G-protein coupled receptor (GPCR) coupling to the Gq G protein. It is mainly expressed in brain and functionally related to the learning and memory processes. The agonists of this receptor have the potential for the treatment of Alzheimer's disease and cognitive impairments associated with Schizophrenia. Upon an activation of the M1 receptor, phosholipase C (PLC) is activated to produce inositol 1,4,5-trisphosphate (IP3) and diacyl glycerol (DAG) resulting in increase of intracellular free Ca2+ and activation of protein kinase C (PKC). The increase of intracellular calcium can be measured by the fluorescent calcium dyes, Fluo-3 and Fluo-4, using a fluorescence kinetic plate reader.
We have obtained a M1-CHO cell line transfected with rat acetylcholine M1 receptor and optimized a calcium assay with this cell line for compound screening as a counter-screen assay for other Gq-coupled GPCRs.
NCGC Assay Protocol Summary:
The CHO-M1 (CHO-M1) cell line transfected with the rat acetylcholine muscarinic M1 receptor was obtained from ATCC. The cells were maintained in call culture flasks with F12 Kaighn's media (Invitrogen) supplemented with 10 % FBS, 100 units/ml penicillin, 100 ug/ml streptomycin and 250 ug/ml geneticin (Invitrogen) at 37C, 5 % CO2 in a humidified atmosphere. At 90-95 % confluence, the cells were then detached in 15 ml […] % trypsin by 3 minutes incubation at 37C and centrifuged at 1000 RPM to remove the trypsin solution. The resulting cell pellet was resuspended in the cell freezing media containing 10 % DMSO (Invitrogen) at a density of 4 x 10^7 cells/ml. The aliquots of cells at 0.5 - 1 ml per vial were frozen down slowly at 1 degree C/min using a Cryo 1 degree C freezing container in the presence of isopropanol (Nalgene Nunc, Rochster, NY) overnight in a -80C freezer. The frozen cells were then transferred to liquid nitrogen for the storage up to one year.
The resuspended frozen cells were plated at 3 ul/well with 2000 cells in the black, tissue culture treated, clear bottom 1536-well plates. After overnight incubation at 37C, 5% CO2, 2.5 ul/well no-wash calcium dye (containing Fluo-4, BD Biosciences) were loaded and incubated at 37C, 5 % CO2 for 1 hour followed by a 10 min incubation with 20 nl compound in DMSO solution. The assay plates were then placed onto the kinetic fluorescence plate reader (FDSS-7000, Hamamatsu) for a measurement of the kinetic changes in intracellular free calcium. The basal fluorescence signal was measured for 6 times at 1 Hz followed by an addition of 1 ul of carbachol and continued 4 min measurement. The results were calculated as the maximal signal (peak) divided by the minimal signal (basal).
1536-well assay protocol:
(1) 3 ul/well containing 2000 M1-CHO cells in 1536 tissue culture treated black/clear bottom plate
(3) Add 1ul/well calcium dye (from no-wash calcium dye kit, BD Biosciences) containing […]
(4) Incubate 1 hour at 37C with 5% CO2
(5) Add 20 nl compound diluted in DMSO
(6) Incubate 10 minutes at the room temp
(7) Place the plate in FDSS-7000 instrument (Ex = 480 nm and […])
#- read the assay plate 6 times at 1 Hz for basal signal
#- add 1 ul/well EC80 carbachol (100 nM final)
#- continuously read the assay plate for 4 min at 1 Hz
Keywords: acetylcholine muscarinic M1 receptor, calcium kinetic assay, Fluo-4, high throughput screening, MLSMR, MLSCN, NIH Roadmap, qHTS and NCGC
In the case of `c1cnc(N2CCN(Cc3ccc4c(c3)OCO4)CC2)nc1`, the Potency was 14100 nM (active).

With `CCCC(C(=O)OCCN(CC)CC)(c1ccccc1)c1ccccc1`, the Potency is 447 nM (active).

For the compound `CCN(CC)CCNC(=O)c1ccc(NC(C)=O)cc1`, the “activity change, negative = inhibition” value was -38.8% (inactive).

Regarding `O=c1[nH]c(=O)n([C@H]2C[C@H](O)[C@@H](CO)O2)cc1Br`, the “activity change, negative = inhibition” value is -13.8% (inactive).

With `CCO/C([O-])=N/c1c[n+](N2CCOCC2)no1`, the “activity change, negative = inhibition” value was -28.8% (inactive).

Consider `OCCN1CCN(CCCN2c3ccccc3C=Cc3ccccc32)CC1`, for which the Potency is 3.16 µM (active) and 3.55 µM (active).

As for `CCCN(CCC)CCc1cccc2c1CC(=O)N2`, the Potency is 17800 nM (active).

Turning to `c1cc(CN2CCCCC2)cc(OCCCNc2nc3ccccc3s2)c1`, the Potency is 8910 nM (active).

As for `COc1cc(C(=O)OCCCN2CCCN(CCCOC(=O)c3cc(OC)c(OC)c(OC)c3)CC2)cc(OC)c1OC`, the Potency was 316 nM (active).

For `CCOC(=O)c1cnc2c(cnn2CC)c1NN=C(C)C`, the “activity change, negative = inhibition” value was -43.6% (inactive).

Take `O=C(O)CN(CCOCCOCCN(CC(=O)O)CC(=O)O)CC(=O)O`: the “activity change, negative = inhibition” value was 12.7% (inactive).

Consider `O=C(O)CCCCCCCC(=O)O`, for which the “activity change, negative = inhibition” value is 7.71% (inactive).

Regarding `O=C(CCNNC(=O)c1ccncc1)NCc1ccccc1`, the “activity change, negative = inhibition” value is -32.6% (inactive).

`CCC(=O)c1ccc2c(c1)N(CCCN(C)C)c1ccccc1S2`: the Potency is 398 nM (active).

For the compound `N[C@@H](COP(=O)(O)O)C(=O)O`, the “activity change, negative = inhibition” value was -36.7% (inactive).

For `CC(C)[N+](C)(CCOC(=O)C1c2ccccc2Oc2ccccc21)C(C)C`, the Potency was 11.2 nM (active).

With `O=C(O)CN(CCN(CC(=O)O)CC(=O)O)CCN(CC(=O)O)CC(=O)O`, the “activity change, negative = inhibition” value is -21.8% (inactive).

Regarding `COC(=O)[C@@H](N)Cc1ccc(O)c(O)c1`, the “activity change, negative = inhibition” value was -37.3% (inactive).

On to `CN1CCN(C2=Nc3ccccc3Oc3ccc(Cl)cc32)CC1`, for which the Potency was 282 nM (active).

In the case of `CC1=C(C)C(=O)C(CCCCC#CCCCC#CCO)=C(C)C1=O`, the “activity change, negative = inhibition” value is -37% (inactive).

As for `Cc1ccc(=O)n(-c2ccccc2)c1`, the “activity change, negative = inhibition” value is -21% (inactive).

As to `Cc1nc2sccn2c(=O)c1CCN1CCC(=C(c2ccc(F)cc2)c2ccc(F)cc2)CC1`, the Potency was 3160 nM (active).

For `CN(C)CCOC(=O)COc1ccc(Cl)cc1`, the “activity change, negative = inhibition” value was -7.89% (inactive).

Take `O=C(O)CP(=O)(O)O`: the “activity change, negative = inhibition” value is -6.58% (inactive).

As to `Cc1scc2c1N(C(=O)CN1CCN(C)CC1)c1ccccc1NC2=O`, the Potency was 31.6 nM (active).

`CN(C)CCCN1c2ccccc2Sc2ccc(C(F)(F)F)cc21`: the Potency is 158 nM (active).
